Bioassay records (PubChem BioAssay)
This excerpt belongs to a sample that is enriched for hits.
Tgondii IFNg: inhibitors of Toxoplasma gondii growth with IFN-gamma; Toxoplasma gondii growth in IFN-gamma-treated host cells; stronger effect = lower value; activity change, negative = inhibition, % (test concentration not listed); actives 3.8% (n = 69,000); in the data active means activity change below about -70%, passing the limit was not always enough;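 further: host cells are HeLa cells infected with Toxoplasma gondii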
Active calls of the source: *; i = inactive; ! = a repeat was not active.

SMILES	Tgondii IFNg
CCOc1ccc(Nc2nc(N)nc(CN3CCN(C)CC3)n2)cc1	30.8
C[C@@H](Cn1nnc2ccccc21)NC(=O)c1ccc2c(c1)OCCO2	375.3
CSc1ncc(C(=O)Nc2cccc(C(=O)N3CCCCC3)c2)cn1	12.6
CCOC(=O)c1cccc(NC(=O)c2ccncc2)c1	25.8
COc1cccc(CNc2nc(-c3nnc(-c4ccc(C)cc4)o3)nc3ccccc23)c1	-11.0
COc1cc(C(=O)NCc2ccc(-c3nn(C)cc3-c3ccncc3)cc2)nc(OC)n1	-101.6*
Cc1cc(CSc2nc3ccccc3[nH]2)c(C)cc1CSc1nc2ccccc2[nH]1	-96.1*
CCCCCC(=O)O[C@]1(C(C)=O)CCC2C3CCC4=CC(=O)CC[C@]4(C)C3CC[C@@]21C (some centres not stated)	-80.7*
Cc1cc(F)ccc1NC(=O)c1c(O)c2cccnc2n(-c2ccccc2)c1=O	-26.8
O=C(NC[C@H]1[C@@H](c2ccccc2)[C@H](CO)N1C(=O)Cc1ccncc1)C1CCC1	-44.8
Cc1ccc(CN2Cc3nccn3CC(COCC(=O)N(C)C)C2)o1 (configuration not stated)	7.1
Oc1cc2c(c(Cl)c1O)CCNC[C@@H]2c1ccccc1	-13.1
Cc1onc(-c2c(F)cccc2Cl)c1C(=O)ON=C1C2CC3CC(C2)CC1C3	-85.5*
COc1cccc(OC(C)C(=O)N2CCCC2c2nc(C(C)C)no2)c1 (configuration not stated)	7.6
COc1ccc(C(=O)Nc2ccc(-c3nc(Cn4cc(C)cn4)c(C)o3)cc2)cc1F	33.6
O=C(c1cccs1)N1CCc2c([nH]c3ccccc23)C1c1cccnc1 (configuration not stated)	10.0
CC(C)c1nc2ccccc2c2nn(CC(=O)Nc3cccc4ncccc34)c(=O)n12	18.9
CCOc1cccc(C2c3[nH]c4ccccc4c3CCN2C(=O)c2ccncc2)c1 (configuration not stated)	-84.2*
Cc1ccc2cc(C3(O)CCN(C(=O)CN4CCOC4=O)CC3)ccc2n1	2.4
COc1cccc(-c2nc(Cn3ccn4nc(-c5cccs5)cc4c3=O)c(C)o2)c1OC	-96.9*
CCOC(=O)c1cccc(NC(=O)c2ccccc2OCC)c1	-33.9
Cc1cnc(-n2cnnc2)c(-c2ccc3c(c2)OCCO3)c1	3.2
O=C(c1cc(C2CC2)on1)N1CCC2(CCCO2)CC1	10.6
Cc1ccc2c(C)c(C(=O)N3CCCC4(CC3)CNC(=O)O4)oc2c1 (configuration not stated)	0.0
CCn1ncc(-c2cc(C(=O)N3CCc4sccc4C3c3ccccc3)no2)c1C (configuration not stated)	-47.0
SMILES	Tgondii IFNg
O=c1[nH]c2ccccc2c(O)c1-c1nc(-c2ccc(Cl)cc2)no1	3.3
CCOC(=O)c1nc(Nc2cc(C)c(Cl)cc2OC)c2ccccc2n1	-43.5
C[C@]12CC[C@@H]3c4ccc(O)cc4C(=O)C[C@H]3[C@@H]1CC[C@@H]2O	-3.3
CCO[C@H]1COC[C@@H]1NC(=O)c1cnc2ccccc2c1	-7.2
COCCCN1CC(C(=O)Nc2ccc(-c3ccc(F)cc3)cc2)CC1=O (configuration not stated)	-11.4
COc1ccc(Br)cc1-c1nc(Cn2ccn3nc(-c4ccc5c(c4)OCO5)cc3c2=O)c(C)o1	100.2
COc1ccc(-c2cc(=O)c3ccc(O)cc3o2)cc1	-7.5
CCc1ccccc1S(=O)(=O)N1CCc2nc(CNC(=O)C3CCC3)n(C)c2C1	-83.6*
O=C(CN1CCOc2ccccc2C1)NCCS(=O)(=O)N1CCCC1	3.5
C#C[C@]1(O)CC[C@H]2[C@@H]3CCc4cc(O)ccc4[C@H]3CC[C@@]21C	-78.9*!
CC(=O)ON1C(c2ccccc2)N=C(c2ccccc2)C1(C)C (configuration not stated)	0.3
CCN1c2ccccc2-n2cccc2C12CCN(C(=O)Nc1ccccc1C)CC2	-82.2*
COc1cccc(-n2c(=O)c(C(=O)NCc3ccc(F)cc3F)c(O)c3cccnc32)c1	50.0
CC(C)c1cc(C(=O)Nc2ccc(Cn3cncn3)cc2)cs1	106.6
c1cnc2c(c1)CN(CC1CCOC1)CCN2CCn1cccn1 (configuration not stated)	-24.6
CC1CCN(c2ncnc3c2cnn3CC(=O)Nc2cccc(Br)c2)CC1	13.7
Cc1cnc(N2CCC3(CC2)CCN(c2cncnc2)C3=O)nc1	-25.6
CCC(CC)n1ncc(C)c1NC(=O)CCc1c(C)[nH]c2ccccc2c1=O	-16.6
Cc1ccc(CN2CCc3ncnc(-c4cccnc4)c3CC2)s1	-3.2
CCOc1cc(C(=O)N2CCc3c([nH]c4ccccc34)C2c2cccnc2)cc(OCC)c1OCC (configuration not stated)	-66.6
COc1ccc(S(=O)(=O)Nc2ccc3c(c2)C(=O)N([C@@H](C)CO)C[C@@H](C)[C@H](CN(C)Cc2ccc(C(F)(F)F)cc2)OCCCC[C@H](C)O3)cc1	-90.3*
CCc1cnc(C)nc1N1CCN(S(=O)(=O)c2ccccc2)CC1	-5.1
O=C(Nc1cccc2ccccc12)OC1CCS(=O)(=O)C1 (configuration not stated)	27.7
CN(Cc1cccnc1)Cc1cn2c(n1)CN(C(=O)N(C)C)CC2	2.0
Cc1cc(C)c(N2C(=O)C3C(c4ccccc4)C=CC(c4ccccc4)C3C2=O)c(C)c1 (configuration not stated)	-98.8*
SMILES	Tgondii IFNg
CCn1ncnc1C(C)NC1CCSCC1 (configuration not stated)	31.3
CC(C)C[C@H]1CN(C(=O)c2ccn(C)c(=O)c2)CC[C@@]1(C)O	-2.3
COc1ccc(NC(=O)C2OC3OC(C)(C)OC3C3OC(C)(C)OC23)cc1 (configuration not stated)	-94.1*
COc1ccccc1NC(=O)CCCCCN1C(=O)c2cccc3cccc(c23)C1=O	20.0
CC(=O)N1CCC(Cn2ccnc2-c2cc3ccccc3s2)CC1	-46.7
CCc1ccc(CN(C(=O)c2ccc(C)cc2)C2(C(=O)NCc3ccccc3)CCN(C(C)=O)CC2)cc1	53.5
CC1c2ncc(CNC(=O)C3CC3)n2CCN1Cc1ccccn1 (configuration not stated)	11.3
C[C@H](CO)N1C[C@H](C)[C@H](CN(C)Cc2ccc(Cl)c(Cl)c2)Oc2ccc(NC(=O)C3CCCCC3)cc2CC1=O	-51.8
CCOC(=O)C1CCN(C(=O)c2oc3ccc4c(c3c2C)C(=O)CC2(CCCCC2)O4)CC1	325.2
NC(=S)N/N=C/c1ncccc1N	-79.7*
C[C@@H]1CN([C@@H](C)CO)C(=O)c2ccccc2-c2ccccc2CO[C@@H]1CN(C)S(=O)(=O)Cc1ccccc1	-49.9
Cc1nccn1-c1ccc(NC(=O)c2ccn(C(F)F)n2)cc1	81.5
COc1ccc(-c2nnc(-c3nc(NCc4ccccc4C)c4ccccc4n3)o2)cc1	32.0
Cc1cnn(Cc2nc(-c3ccc(NC(=O)c4ccccc4C(F)(F)F)cc3)oc2C)c1	-87.9*
Cn1ncc2c3ccccc3n(CC(=O)N3CCN(c4ccccn4)CC3)c2c1=O	135.9
Cc1ccc(-n2cccc2)c(NS(=O)(=O)c2ccc(-c3ccno3)s2)c1	-13.0
CN[C@@H]1C[C@H]2O[C@@](C)([C@@H]1OC)n1c3ccccc3c3c4c(c5c6ccccc6n2c5c31)C(=O)N[C@H]4O	-80.4*
CCN1C(=O)CCc2cc(NS(=O)(=O)c3ccc(C(F)(F)F)cc3)ccc21	-102.9*
Cc1noc(C)c1S(=O)(=O)N1CCC2(CC1)Nc1ccc(Cl)cc1-n1cccc12	-12.5
